This note sets out measurements from the OligoGym collection.
Further: reference of the scale not given here.

In one test the target is ANKRD22. In words: pooled miR-30 sensor sort-seq; sequence = guide strand. The note with it: shRNA.
TTTCTTCACAGCATAATGCAAG gave a sensor-assay potency score (higher = more potent) of -0.597.

The sequence TTTTGAGGTTGACATTAGCATT gave a sensor-assay potency score (higher = more potent) of -1.7. Still for that read-out and setting: to TTATTGTGGGGTCTGCACGGGC belongs -0.753. The same measure, in the same setting: to TAGCATTCGTACAAGAGCCTCA belongs 0.13. Turning to TTGACATTAGCATTTCTTCTTA, the sensor-assay potency score (higher = more potent) was -0.439.

ATCTGTAGCATTAACTTCGACG had a sensor-assay potency score (higher = more potent) of -1.27.

Sequence TATCCAGTGAGCTCTCACCATG returned a sensor-assay potency score (higher = more potent) of -1.62.

A further test addresses ANKRD23. The description is as above. As to conditions: shRNA.
Consider TTCCAATTTCAGCTTCTCCCGG, for which the sensor-assay potency score (higher = more potent) was -0.86. TGTCTCAGTCGCTTTTTCCGTC returned a sensor-assay potency score (higher = more potent) of -0.0673. The same measure, in the same setting: as for TTAAGATTCACTTTCTGGCGTT, the figure is -0.127; as for TAGAGCAGCAGTAGCTTCATGG, -0.653. The sequence TCTTTCTCCACTTACCAACTGC returned a sensor-assay potency score (higher = more potent) of -0.293.

In the case of TTATCCAGATTAAATCTGGTAC, the sensor-assay potency score (higher = more potent) is -0.803. Same read-out and setting: as for TTCTCCACTTACCAACTGCTGA, the figure is -0.872; as for TTTTCCACATAGTAACAACAGC, -1.09. Sequence TCTTTGAACCAAGTTTTCCAAG showed a sensor-assay potency score (higher = more potent) of -1.3.

The sequence TTCATGGCTTTGTAGCTGCCGT had a sensor-assay potency score (higher = more potent) of -0.986. In turn, TAATTTGAAACGTACAGACGGT had a sensor-assay potency score (higher = more potent) of 0.00484. AAATCTTTCAAGTTTCTTCTTC displayed a sensor-assay potency score (higher = more potent) of 0.216.

A further test has as its target ANKRD40. Described as above. As to conditions: shRNA.
Sequence TTGTCCTTCCTTAACAGAGTAT yielded a sensor-assay potency score (higher = more potent) of -0.746. Still for that read-out and setting: to TGATCTTCTCCACTTGATCTGG belongs -0.74; to TTGGAGTCGAGCAACATCCTTG, -0.239.

Regarding TATCATCAGAACCAGTTCCAGC, the sensor-assay potency score (higher = more potent) is -0.968. On the same count and under the same terms, to TAACAGGTAAGAGACCACCTGA belongs -0.364; to TTCACTTATCATCAGAACCAGT, -0.41; to TCGAGCAACATCCTTGTCCTTC, -0.697. With ATTATTTTCACTTATCATCAGA, the sensor-assay potency score (higher = more potent) was -0.625.

The sequence TTTTGTGGTAAGAATTTCTTTG returned a sensor-assay potency score (higher = more potent) of -0.767.

With TAACTTTCTGATCTTCTCCACT, the sensor-assay potency score (higher = more potent) is -1.02.

On to TTCCTTAACAGAGTATTGGGTA, for which the sensor-assay potency score (higher = more potent) was 0.698. On the same count and under the same terms, as for TTGATCTGGATTAACACCCAGC, the figure is -0.194.

The next test concerns the target ANKRD53. The test is described as above. The note with it: shRNA.
Regarding TTTCTGATAGCAGCTTCTCTGA, the sensor-assay potency score (higher = more potent) is -1.05. The sequence TAGTAGAGAAATGTCCTGCCAT returned a sensor-assay potency score (higher = more potent) of -0.32. The same measure, in the same setting: to TTGGACTCCGCGTCAGTCCAGG belongs -1.11; to TTTCTGAGTGCCAGCTTCCGGA, -1.18. Consider TGATAGTAGAGAAATGTCCTGC, for which the sensor-assay potency score (higher = more potent) came out at 0.127. For AAACTTGTACTCCTCTACCAGG, the sensor-assay potency score (higher = more potent) was -1.13. On the same count and under the same terms, as for TTGACCTTGATACTCAATCAGG, the figure is -0.673; as for TTCATTTTCGTCATCTCACGGG, 0.469.
